Experimental data as given in the antibiotic and cytotoxicity screens of Wong et al. (2023).
In all, about 39,000 compounds went through this assay and about 3,300 (8.5%) were called active. Only a selection was taken, and actives are over-represented in it overall.

System: HepG2
Experiment: cytotoxicity call (relative viability < 0.9)
Conditions: 10 µM

Structure (SMILES)	cytotoxicity call
CCCc1cc(=O)nc(SCC(N)=O)[nH]1	inactive
C[C@@H]1CN([C@H](C)CO)C(=O)c2cc(NC(=O)C3CCCCC3)ccc2O[C@@H]1CN(C)C(=O)Nc1ccc(C(F)(F)F)cc1	inactive
C[C@@H]1CN([C@@H](C)CO)C(=O)c2cc(NC(=O)CCC(F)(F)F)ccc2O[C@H]1CN(C)Cc1ccc(Cl)c(Cl)c1	active
C[C@H]1CN([C@@H](C)CO)C(=O)c2cc(C#CC3CCCC3)cnc2O[C@@H]1CN(C)S(=O)(=O)c1cccc(F)c1	active
O=C(Cc1ccncc1)Nc1ccc2c(c1)[C@H]1C[C@H](CC(=O)N3CCc4ccccc4C3)O[C@H](CO)[C@H]1O2	inactive
COc1ccc(/C=C/CN(C/C=C/c2ccc(OC)cc2)CCCNS(=O)(=O)c2cccc3cnccc23)cc1	inactive
C[C@@H]1CN([C@@H](C)CO)C(=O)c2cc(C3=CCCC3)cnc2O[C@H]1CN(C)S(=O)(=O)c1cn(C)cn1	inactive
C[C@H](CO)N1C[C@H](C)[C@@H](CN(C)Cc2ccccc2)Oc2ccc(NC(=O)Nc3ccc(C(F)(F)F)cc3)cc2C1=O	active
Nc1ccc(CCNc2ncnc3c2ncn3[C@@H]2O[C@H](CO)[C@@H](O)[C@H]2O)cc1	inactive
C[C@@H]1CCCCO[C@H](CN(C)S(=O)(=O)c2ccc(F)cc2)[C@@H](C)CN([C@H](C)CO)C(=O)c2cc(NC(=O)Nc3ccc(C(F)(F)F)cc3)ccc2O1	active
C[C@H]1CN([C@@H](C)CO)C(=O)Cc2cc(NC(=O)Cc3cn(C)c4ccccc34)ccc2O[C@@H]1CN(C)C	inactive
C[C@@H]1CCCCO[C@H](CN(C)S(=O)(=O)c2cccs2)[C@@H](C)CN([C@H](C)CO)C(=O)c2cc(NC(=O)Nc3ccc(F)cc3)ccc2O1	inactive
C[C@@H]1CCCCO[C@@H](CN(C)CC2CCCCC2)[C@H](C)CN([C@H](C)CO)C(=O)c2cc(NC(=O)C3CCCCC3)ccc2O1	inactive
C[C@@H]1CN([C@H](C)CO)S(=O)(=O)c2ccc(Br)cc2O[C@H]1CN(C)Cc1cccc(C(=O)O)c1	inactive
NC(=O)NS(=O)(=O)c1ccc(N)cc1	inactive
CCCNC(=O)Nc1ccc2c(c1)OC[C@H](C)N(C(=O)C1CCOCC1)C[C@H](C)[C@@H](OC)CN(C)C2=O	inactive
COc1cc2nc(N(C)CCCNC(=O)C3CCCO3)nc(N)c2cc1OC.Cl (stereo not given)	inactive
C[C@@H]1CCCCO[C@@H](CN(C)C(=O)Nc2ccc(F)cc2)[C@H](C)CN([C@H](C)CO)C(=O)c2cc(NC(=O)c3ccncc3)ccc2O1	inactive
C=CCOC(=O)[C@@H]1[C@H]2C(=O)O[C@H](c3ccccc3)[C@H](c3ccccc3)N2[C@H](c2ccc(OCCOC(=O)[C@H]3C[C@H]4C(=O)NCC(=O)N4[C@H]3c3ccc(O)cc3)cc2)[C@@]12C(=O)Nc1ccccc12	inactive
O=C(O)[C@H]1C[C@H](O)CN1Cc1ccccc1	inactive
Cc1noc(C)c1S(=O)(=O)Nc1ccc2c(c1)CC(=O)N([C@@H](C)CO)C[C@@H](C)[C@H](CN(C)S(=O)(=O)c1ccc(Cl)cc1)O2	active
CC(C)NC(=O)N(C)C[C@H]1Oc2ccc(NC(=O)CCC(F)(F)F)cc2CC(=O)N([C@@H](C)CO)C[C@@H]1C	active

Structure (SMILES)	cytotoxicity call
Clc1ccc2c(c1)C(N1CCNCC1)=Nc1ccccc1O2	active
COc1ccc(NC(=O)Nc2ccc3c(c2)C(=O)N([C@H](C)CO)C[C@H](C)[C@@H](CN(C)CC2CC2)OCCCC[C@H](C)O3)cc1	inactive
C[C@@H]1CN([C@H](C)CO)C(=O)c2cc(NS(=O)(=O)c3ccccc3)ccc2O[C@@H](C)CCCCO[C@@H]1CN(C)Cc1ccc(C(F)(F)F)cc1	inactive
CC(C)C#Cc1ccc2c(c1)O[C@H](CN(C)S(=O)(=O)c1cn(C)cn1)[C@@H](C)CN([C@@H](C)CO)S2(=O)=O	inactive
COc1ccc(S(=O)(=O)Nc2ccc3c(c2)C(=O)N([C@@H](C)CO)C[C@H](C)[C@@H](CN(C)S(=O)(=O)c2ccc(Cl)cc2)OCCCC[C@H](C)O3)cc1	active
O=C(C[C@@H]1C[C@H]2c3cc(NC(=O)Nc4ccccc4F)ccc3O[C@H]2[C@H](CO)O1)NCc1ccc(Oc2ccccc2)cc1	inactive
O=C(N1CCOCC1)[C@@]1(CCS(=O)(=O)c2ccccc2)COC(c2ccc(OCCCO)cc2)=N1	inactive
Cc1ccc(S(=O)(=O)N(C)C[C@H]2Oc3ccc(NC(=O)c4ccncc4)cc3C(=O)N([C@H](C)CO)C[C@@H]2C)cc1	inactive
Cn1c(=O)c2c(ncn2CC(O)CO)n(C)c1=O (stereo not given)	inactive
C[C@@H]1CCCCO[C@H](CN(C)C(=O)C2CCCCC2)[C@H](C)CN([C@H](C)CO)C(=O)c2cc(NC(=O)c3ccccc3)ccc2O1	inactive
COc1ccc([C@H]([C@H](Cc2ccccc2)OC(C)=O)N(CC#C[C@@H](O[Si](c2ccccc2)(c2ccccc2)C(C)(C)C)c2ccccc2)[C@@H](Cc2ccccc2)C(OC)OC)cc1	inactive
COc1ccc(C(=O)Nc2ccc(CN3C(=O)[C@]4(O[C@H](CCO)[C@@H]([Si](C)(C)F)[C@@H]4C)c4ccccc43)cc2)cc1	inactive
C[C@@H]1CN([C@H](C)CO)C(=O)c2cc(NC(=O)Nc3ccccc3)ccc2O[C@H]1CN(C)C(=O)Nc1ccc(C(F)(F)F)cc1	inactive
Cc1ccc(S(=O)(=O)N(C)C[C@H]2Oc3cc(C#Cc4ccccc4)ccc3S(=O)(=O)N([C@@H](C)CO)C[C@H]2C)cc1	inactive
CNC(=O)c1ccc2c(c1)OCO2	inactive
COc1cccc(S(=O)(=O)Nc2ccc3c(c2)[C@@H]2C[C@@H](CC(=O)NCc4ccccc4F)O[C@@H](CO)[C@@H]2O3)c1	active
C[C@H]1CN([C@@H](C)CO)C(=O)c2cc(NS(=O)(=O)c3cn(C)cn3)ccc2O[C@@H]1CN(C)S(=O)(=O)c1ccc(Cl)cc1	inactive
CC(C)NC(=O)N(C)C[C@H]1OCCCC[C@H](C)Oc2ccc(NC(=O)Nc3cccc4ccccc34)cc2C(=O)N([C@H](C)CO)C[C@@H]1C	inactive
Cc1ccc(S(=O)(=O)Nc2ccc3c(c2)CC(=O)N([C@@H](C)CO)C[C@@H](C)[C@@H](CN(C)Cc2ccc(-c4ccccc4)cc2)O3)cc1	active
N[C@@H](C(=O)O)c1ccc(C(=O)O)c(O)c1	inactive
O=C1O[C@H](c2ccccc2)[C@H](c2ccccc2)N2[C@H]1[C@@H](C(=O)Nc1nc3ccccc3s1)[C@]1(C(=O)Nc3ccc(C#CC4(O)CCCCCC4)cc31)[C@H]2c1ccccc1OCCO	inactive
CCOC(=O)/C=C/C(=O)N1CCC=CC1=O	active

Structure (SMILES)	cytotoxicity call
COc1ccc(CN(C)C[C@H]2OCCCC[C@H](C)Oc3ccc(NC(=O)Nc4ccc(F)cc4)cc3C(=O)N([C@@H](C)CO)C[C@@H]2C)cc1	inactive
N#C/C(=C\c1ccc(O)c(O)c1)C(N)=O	active
Cc1noc(C)c1S(=O)(=O)Nc1ccc2c(c1)C(=O)N([C@H](C)CO)C[C@H](C)[C@H](CN(C)C(=O)Nc1ccc(F)cc1)OCCCC[C@H](C)O2	inactive
O=C(CCCCCCC(=O)Nc1ccccc1O)N/N=C/[C@H](O)[C@@H](O)[C@H](O[C@@H]1O[C@H](CO)[C@H](O)[C@H](O)[C@H]1O)[C@H](O)CO	inactive
COc1ccccc1-c1ccc2c(c1)O[C@H](CN(C)CC1CCOCC1)[C@H](C)CN([C@@H](C)CO)S2(=O)=O	inactive
COc1ccc(S(=O)(=O)N(C)C[C@@H]2Oc3cc(-c4ccccc4OC)ccc3S(=O)(=O)N([C@@H](C)CO)C[C@H]2C)cc1	inactive
CCCN(C)C[C@@H]1OCCCC[C@@H](C)Oc2ccc(NC(=O)Nc3ccc(C(F)(F)F)cc3)cc2C(=O)N([C@H](C)CO)C[C@H]1C	inactive
C[C@@H]1CCCCO[C@@H](CN(C)CC2CCCCC2)[C@H](C)CN([C@@H](C)CO)C(=O)c2cc(NC(=O)Nc3ccccc3)ccc2O1	inactive
C[C@H](CO)N1C[C@H](C)[C@@H](CN(C)CC2CCCCC2)OCCCC[C@H](C)Oc2ccc(NC(=O)c3ccncc3)cc2C1=O	inactive
C[C@H](CO)N1C[C@H](C)[C@H](CN(C)C(=O)Cc2ccccn2)Oc2ncc(-c3cccc(C(=O)N(C)C)c3)cc2C1=O	inactive
CN1C[C@@H]2CN(C(=O)[C@H]3CCOC3)C[C@H]2C1=O	inactive
C[C@H](CO)N1C[C@H](C)[C@H](CN(C)C(=O)Nc2ccccc2C(F)(F)F)OCc2ccccc2-c2c(n(C)c3ccccc23)C1=O	inactive
COc1ccc(CNC(=O)c2cc3c(c(-c4cccc(-c5cccc(C#N)c5)c4)n2)[C@@H](CCO)N([S@](=O)C(C)(C)C)C3)cc1	inactive
COc1ccc(NC(=O)N(C)C[C@H]2Oc3c(NS(C)(=O)=O)cccc3C(=O)N([C@@H](C)CO)C[C@H]2C)cc1	inactive
Cc1noc(C)c1S(=O)(=O)Nc1ccc2c(c1)C(=O)N([C@@H](C)CO)C[C@H](C)[C@H](CN(C)S(C)(=O)=O)O2	inactive
Cc1ccc(S(=O)(=O)N(C)C[C@@H]2Oc3c(NS(C)(=O)=O)cccc3C(=O)N([C@@H](C)CO)C[C@H]2C)cc1	inactive
C[C@@H]1CCCCO[C@H](CN(C)Cc2ccncc2)[C@H](C)CN([C@@H](C)CO)C(=O)c2cc(NC(=O)NC3CCCCC3)ccc2O1	active
C[C@@H]1CN([C@H](C)CO)C(=O)c2cc(NC(=O)Nc3ccccc3)ccc2O[C@H]1CN(C)Cc1ccc(C(F)(F)F)cc1	active
CCC(C)C1OC2(C=CC1C)CC1CC(CC=C(C)C(OC3CC(OC)C(OC4CC(OC)C(NC(C)=O)C(C)O4)C(C)O3)C(C)C=CC=C3COC4C(O)C(C)=CC(C(=O)O1)C34O)O2 (stereo not given)	inactive
O=C(CN1CCOCC1)N[C@@H]1CC[C@@H](CCn2cc(C3CCCC3)nn2)O[C@H]1CO	inactive
COc1ccc(/C=C/C(=O)C=C(O)/C=C/c2ccc(OC)c(OC)c2)cc1OC	inactive
